Laboratory results from PubChem BioAssay (NCATS).
Inconclusive results are not listed. The source made the active and inactive calls. Calls come from the whole dose curve; as a rule, active = well fitted curve in the direction sought with a large enough effect; inconclusive = small, poorly fitted or top-dose-only effect, or another doubt; inactive = no such curve, though single readings can be large; an effect the other way counts as inactive or inconclusive.

Tests used:
[1] = tested on: CRL-7250; experiment: Cytotoxic Profiling of Annotated Libraries Using Quantitative High-Throughput Screening (AID 1296008); details: Five cell lines viability, CellTiter-Glo ATP luminescence, 48-72 h; max response: stronger effect = lower value; note: nearly all actives have a fitted effect of over 60% in size; for max response: % is set by controls: 0 for no effect and ±100 for the full control effect
Outline: (§1)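 Cells exposed to compounds for 48 or 72 hr at 37 degrees Celsius. Viability read as ATP-coupled luminescence with CellTiter-Glo after 10 min at room temperature.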

[2] = tested on: HEK293; experiment: as above; details: Five cell lines viability, CellTiter-Glo ATP luminescence, 48-72 h; max response: stronger effect = lower value
Outline: as §1

[3] = tested on: HaCat; experiment: as above; details: Five cell lines viability, CellTiter-Glo ATP luminescence, 48-72 h; max response: stronger effect = lower value
Outline: as §1

[4] = tested on: KB-3-1; experiment: as above; details: Five cell lines viability, CellTiter-Glo ATP luminescence, 48-72 h; max response: stronger effect = lower value
Outline: as §1

[5] = tested on: NIH3T3; experiment: as above; details: Five cell lines viability, CellTiter-Glo ATP luminescence, 48-72 h; max response: stronger effect = lower value
Outline: as §1

[6] = tested on: HACAT; experiment: qHTS assay to identify novel small-molecules to repurpose for Merkel cell carcinoma treatment (AID 1296009); details: MCC and control cell lines, CellTiter-Glo viability, 72 h; at 44.8 µM (top of the series) unless noted; note: nearly all actives have a fitted effect of over 60% in size
Outline: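 CellTiter-Glo luminescence after 72 hr compound exposure at 37 degree celsius gave cell viability. Libraries NPC and MIPE were run as 8- and 11-point dose responses; RLUs normalized to DMSO (negative) and no-cell (cytotoxicity) controls.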

[7] = tested on: C33A; experiment: Primary qHTS to identify gynecologic anti-cancer compounds using libraries of approved drugs and bioactive compounds (AID 1345084); details: Gynecologic cancer cell panel viability, ATPlite luminescence, 48 h; series mostly up to 57.5 µM; note: % is set by controls: 0 for no effect and ±100 for the full control effect; nearly all actives have a fitted effect of over 55% in size
Outline: (§2)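 Cells, 1,000 per well, plated 16 h, then exposed 48 h at 37 C to compounds. Viability by ATPlite luminescence after 15 min at room temperature.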

[8] = tested on: CAOV3; experiment: as above; details: Gynecologic cancer cell panel viability, ATPlite luminescence, 48 h; series mostly up to 57.5 µM
Outline: as §2

[9] = tested on: CASKI; experiment: as above; details: Gynecologic cancer cell panel viability, ATPlite luminescence, 48 h; series mostly up to 57.5 µM
Outline: as §2

[10] = tested on: Es-2; experiment: as above; details: Gynecologic cancer cell panel viability, ATPlite luminescence, 48 h; series mostly up to 57.5 µM
Outline: as §2

[11] = tested on: HeLa; experiment: as above; details: Gynecologic cancer cell panel viability, ATPlite luminescence, 48 h; series mostly up to 57.5 µM
Outline: as §2

[12] = tested on: Hek293T; experiment: as above; details: Gynecologic cancer cell panel viability, ATPlite luminescence, 48 h, control line for the selectivity index; series mostly up to 57.5 µM
Outline: as §2

[13] = tested on: JEG-3; experiment: as above; details: Gynecologic cancer cell panel viability, ATPlite luminescence, 48 h; series mostly up to 57.5 µM
Outline: as §2

[14] = tested on: OV90; experiment: as above; details: Gynecologic cancer cell panel viability, ATPlite luminescence, 48 h; series mostly up to 57.5 µM
Outline: as §2

O=C(O)c1ccncc1Nc1nn(CCN2CCC(F)(F)CC2)c2ccc(F)cc12
inactive: max response [1] -22.9% | max response [2] 0.878% | outcome [3] | max response [4] 9.77% | max response [5] 1.4% | outcome [6] | Potency [7] | Potency [8] | outcome [9] | Potency [10] | Potency [11] | Potency [12] | Potency [13] | Potency [14]

C/C=C1/[C@H](O[C@@H]2O[C@H](CO)[C@@H](O)[C@H](O)[C@H]2O)OC=C(C(=O)OC)[C@H]1CC(=O)OCCc1ccc(OC(=O)C[C@@H]2C(C(=O)OC)=CO[C@@H](O[C@@H]3O[C@H](CO)[C@@H](O)[C@H](O)[C@H]3O)/C2=C/C)cc1
inactive: max response [1] -8.75% | max response [2] -1.34% | outcome [3] | outcome [4] | max response [5] 2.32% | outcome [6] inactive [at 9.27 µM] | activity change, negative = cytotoxicity [7] 3.14% [at 11.6 µM] | activity change, negative = cytotoxicity [8] 14% [at 11.6 µM] | activity change, negative = cytotoxicity [9] 4.82% [at 11.6 µM] | activity change, negative = cytotoxicity [10] 6.86% [at 11.6 µM] | activity change, negative = cytotoxicity [11] 18.2% [at 11.6 µM] | activity change, negative = cytotoxicity [12] 5.22% [at 11.6 µM] | activity change, negative = cytotoxicity [13] 15.1% [at 11.6 µM] | activity change, negative = cytotoxicity [14] 7.47% [at 11.6 µM]

CCc1cc(CC[C@]2(C3CCCC3)CC(O)=C(Cc3nc4nc(C)cc(C)n4n3)C(=O)O2)cc(CC)n1
inactive: outcome [1] | max response [2] 0.838% | outcome [3] | max response [4] -0.912% | max response [5] -7.94% | outcome [6] | Potency [7] | Potency [8] | outcome [9] | Potency [10] | Potency [11] | Potency [12] | Potency [13] | Potency [14]

C=CC1(C)CC=C2C(CCC3C(C)(C(=O)O)CCCC23C)C1 (stereo not drawn)
inactive: max response [1] 4.68% | max response [2] -4.6% | outcome [3] | max response [4] 7.47% | max response [5] -6.29% | outcome [6] | Potency [7] | Potency [8] | outcome [9] | Potency [10] | Potency [11] | Potency [12] | Potency [13] | Potency [14]

CC(=O)NC(Cc1c[nH]c2ccccc(=O)c12)C(=O)O (stereo not drawn)
inactive: max response [1] -6.01% | max response [2] 1.04% | outcome [3] | outcome [4] | max response [5] 1.4% | outcome [6] | Potency [7] | Potency [8] | outcome [9] | Potency [10] | Potency [11] | Potency [12] | Potency [13] | Potency [14]

C=C1CCC2[C@](C)(CO)CCC[C@@]2(C)[C@@H]1CCC1=CCOC1=O (stereo partly drawn)
inactive: max response [1] -10.5% | max response [2] -0.138% | outcome [3] | max response [4] 5.6% | max response [5] -5.66% | outcome [6] | Potency [7] | Potency [8] | outcome [9] | Potency [10] | Potency [11] | Potency [12] | Potency [13] | Potency [14]

C[C@@H]1CC[C@]2(C(=O)O[C@@H]3O[C@H](CO[C@@H]4O[C@H](CO)[C@@H](O)[C@H](O)[C@H]4O)[C@@H](O)[C@H](O)[C@H]3O)CC[C@]3(C)C(=CCC4[C@@]5(C)CC[C@H](O)[C@](C)(C(=O)O)C5CC[C@]43C)[C@@H]2[C@]1(C)O (stereo partly drawn)
inactive: outcome [1] | max response [2] 3.94% | outcome [3] | max response [4] 2.71% | max response [5] -11.7% | outcome [6] inactive [at 9.27 µM] | activity change, negative = cytotoxicity [7] -1.83% [at 11.6 µM] | activity change, negative = cytotoxicity [8] 5.32% [at 11.6 µM] | activity change, negative = cytotoxicity [9] 3.63% [at 11.6 µM] | activity change, negative = cytotoxicity [10] 6.01% [at 11.6 µM] | activity change, negative = cytotoxicity [11] 4.82% [at 11.6 µM] | activity change, negative = cytotoxicity [12] 10.6% [at 11.6 µM] | activity change, negative = cytotoxicity [13] 0.0588% [at 11.6 µM] | activity change, negative = cytotoxicity [14] 16.5% [at 11.6 µM]

C/C=C/C=C/C=C/C(=O)OC1C=C2C(O)OC(=O)[C@]2(O)[C@@]2(C)CCCC(C)(C)[C@H]12 (stereo partly drawn)
inactive: max response [1] -0.551% | max response [2] 4.05% | outcome [3] | max response [4] 4.24% | max response [5] 3.08% | outcome [6] inactive [at 17.4 µM] | Potency [7] | Potency [8] | outcome [9] | Potency [10] | Potency [11] | Potency [12] | Potency [13] | Potency [14]

COC(=O)C(CC1CCCC1)c1ccc(S(C)(=O)=O)cc1 (stereo not drawn)
inactive: outcome [1] | max response [2] 0.176% | outcome [3] | outcome [4] | max response [5] 2.5% | outcome [6] | Potency [7] | Potency [8] | outcome [9] | Potency [10] | Potency [11] | Potency [12] | Potency [13] | Potency [14]

CC(=O)NC(C(=O)OC1CCC(C)(C)C2CC=C3C(=O)OCC3C12C)C(C)C (stereo not drawn)
inactive: outcome [1] | max response [2] -2.64% | outcome [3] | outcome [4] | max response [5] 4.96% | outcome [6] | Potency [7] | Potency [8] | outcome [9] | Potency [10] | Potency [11] | Potency [12] | Potency [13] | Potency [14]

C[C@@H](c1ccccc1)N(C(N)=NC#N)c1cccc2ncccc12
inactive: outcome [1] | max response [2] 0.131% | outcome [3] | outcome [4] | max response [5] 3.53% | outcome [6] | Potency [7] | Potency [8] | outcome [9] | Potency [10] | Potency [11] | Potency [12] | Potency [13] | Potency [14]

CC1(C)CCC[C@@]2(C)[C@H]1[C@H](O)C=C(CO)[C@]2(O)CO
inactive: max response [1] -0.0206% | max response [2] -0.502% | outcome [3] | max response [4] 6.19% | max response [5] -5.75% | outcome [6] | Potency [7] | Potency [8] | outcome [9] | Potency [10] | Potency [11] | Potency [12] | Potency [13] | Potency [14]
